{"source": "PubChem BioAssay", "data": [{"target": "Pro-neuregulin-1, membrane-bound isoform (Homo sapiens) (UniProt Q02297)", "sequence (Q02297 whole entry, looked up, canonical isoform)": "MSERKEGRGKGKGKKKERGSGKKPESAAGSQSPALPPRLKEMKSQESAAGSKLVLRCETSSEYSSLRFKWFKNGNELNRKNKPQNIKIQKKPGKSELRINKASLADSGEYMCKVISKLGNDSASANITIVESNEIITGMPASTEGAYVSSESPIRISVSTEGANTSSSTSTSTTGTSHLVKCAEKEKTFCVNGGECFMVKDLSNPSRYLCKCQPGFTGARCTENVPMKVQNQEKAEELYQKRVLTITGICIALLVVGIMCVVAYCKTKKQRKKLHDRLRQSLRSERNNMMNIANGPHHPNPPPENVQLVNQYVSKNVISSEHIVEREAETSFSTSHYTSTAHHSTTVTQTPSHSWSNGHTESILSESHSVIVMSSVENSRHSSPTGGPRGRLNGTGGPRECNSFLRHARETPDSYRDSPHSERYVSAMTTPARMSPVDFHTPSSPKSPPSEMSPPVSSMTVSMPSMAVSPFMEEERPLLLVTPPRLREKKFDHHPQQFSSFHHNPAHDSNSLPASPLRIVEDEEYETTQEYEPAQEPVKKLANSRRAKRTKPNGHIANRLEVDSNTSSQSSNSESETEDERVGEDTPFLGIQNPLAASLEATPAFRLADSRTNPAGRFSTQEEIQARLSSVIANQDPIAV", "test": "small molecules binding neuregulin-1 protein – biochemical, small-molecule microarray, fluorescence 635/667, psychiatric disease protein project, primary screen (AID 1075);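 further: score combines 667 nm spot fluorescence with signal to noise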", "conditions": "NRG1 binding, 635 nm fluorescence, higher = more signal", "values": [{"molecule": "CCCCO[C@H]1C[C@H]2C(I)=C[C@@H]1C(=O)[C@]21CO1", "composite z-score": -0.149}, {"molecule": "COc1ccc(CN(C2=CC[C@@]3(C(N)=O)C(=O)C(Cl)=C(Cl)C(=O)[C@@]3(C#N)C2)S(=O)(=O)c2ccc(Br)cc2)cc1", "composite z-score": 0.914}, {"molecule": "CCCCN1CC=CC23O[C@@H]4/C=C\\CCC(C)OC(=O)C4[C@H]2C(=O)N(C(CO)C(C)C)[C@@H]3C1=O", "note": "(stereo partly drawn)", "composite z-score": 0.362}, {"molecule": "[N-]=[N+]=NCc1ccccc1C[C@]1(C(N)=O)N=C(c2ccc(OCCCO)cc2)O[C@H]1c1ccccc1", "composite z-score": 1.89}, {"molecule": "C=CCNC(=O)[C@H]1[C@@H]2C(=O)O[C@@H](c3ccccc3)[C@@H](c3ccccc3)N2[C@@H](c2ccc(O)cc2)[C@]12C(=O)Nc1ccc(C#CC3(O)CCCCCC3)cc12", "composite z-score": 0.865}, {"molecule": "NCCCCCNC(=O)[C@@H]1C[C@@H]2C(=O)NCC(=O)N2[C@@H]1c1cccc(OCCO)c1", "composite z-score": 0.889}]}, {"tested_on": "Neuregulin-1 EGF-like domain", "test": "small molecules binding NRG1 EGF domain – biochemical, small-molecule microarray, 635 nm fluorescence, primary screen (AID 1081);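 further: binding of the protein to compounds printed on small-molecule microarray slides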", "conditions": "higher = more signal", "values": [{"molecule": "COc1cc2c(cc1OC)CN(C(=O)[C@@H]1[C@H]3C(=O)O[C@H](c4ccccc4)[C@H](c4ccccc4)N3[C@H](c3ccc(OCCO)cc3)[C@@]13C(=O)Nc1ccc(C#CC4(O)CCCCCC4)cc13)CC2", "composite z-score": 1.15}, {"molecule": "C=C(/C(=C/C[C@H](OC(C)=O)c1cccc(OCCO)c1)c1cnc2ccccc2c1)C(C)C", "composite z-score": 0.914}, {"molecule": "OCCCC1=CC(c2ccc(CN3CCCC3)cc2)N(Cc2sc3ccccc3c2Cl)CC1", "note": "(stereo not drawn)", "composite z-score": 1.27}, {"molecule": "CCOC(=O)C[C@H]1[C@H](OC(=O)c2ccccc2-c2ccccc2)[C@@H](NC(=O)C2CCCCC2)c2cc(OCCCO)ccc2N1C(=O)Cc1ccc(OC)cc1", "composite z-score": -0.163}, {"molecule": "CN1C(=O)C2C=CC(C(O)c3cccc4ccccc34)N(N3CCCCC3)C2C1=O", "note": "(stereo not drawn)", "composite z-score": 1.19}, {"molecule": "CC1=C([C@H](O)CCc2ccccc2)[C@H](CO)[C@@H]2C(=O)N(C)C(=O)[C@@H]2C1", "composite z-score": 0.493}, {"molecule": "O=C1O[C@@H](c2ccccc2)[C@@H](c2ccccc2)N2[C@@H](c3ccc(OCCO)cc3)[C@]3(C(=O)Nc4ccccc43)[C@@H](C(=O)O)[C@H]12", "composite z-score": 1.45}, {"molecule": "C=C(/C(=C/C[C@@H](OC(C)=O)c1cccc(OCCO)c1)c1cc(C(=O)OC)ccc1OC)C(C)C", "composite z-score": 0.938}, {"molecule": "CCOC(=O)C[C@H]1[C@H](OC(=O)c2cc3ccccc3oc2=O)[C@@H](NC(=O)c2ccc(-c3ccccc3)cc2)c2cc(OCCCO)ccc2N1C(=O)c1ccc2ccccc2n1", "composite z-score": 1.03}, {"molecule": "CC[C@H]1C2=C3C(CC[C@H]4C(OCc5ccc(F)cc5C(F)(F)F)OC[C@](C)([C@@H]34)N(C(=O)OC(C)(C)C)C2)C(COC)C1COC", "note": "(stereo partly drawn)", "composite z-score": -0.0151}, {"molecule": "C=CCOC(=O)[C@H]1[C@@H]2C(=O)O[C@@H](c3ccccc3)[C@@H](c3ccccc3)N2[C@@H](c2ccc(OCCOC(=O)[C@H]3C[C@H]4C(=O)N[C@@H](CCCCNC(C)=O)C(=O)N4[C@H]3c3ccc(O)cc3)cc2)[C@]12C(=O)Nc1ccccc12", "composite z-score": 0.999}, {"molecule": "[N-]=[N+]=Nc1ccccc1[C@@H]1OC(c2ccc(OCCCO)cc2)=N[C@]1(Cc1ccccc1)C(=O)NCC(O)CO", "note": "(stereo partly drawn)", "composite z-score": 1.06}, {"molecule": "COc1ccc(C(O)C2C=CC3C(=O)N(c4ccccc4)C(=O)C3N2Nc2ccc([N+](=O)[O-])cc2)cc1", "note": "(stereo not drawn)", "composite z-score": 1.16}, {"molecule": "O=C1OCC=C[C@H]2OC34C=CCN(Cn5nnc6ccccc65)C(=O)[C@H]3N(CCCO)C(=O)[C@@H]4[C@@H]12", "note": "(stereo partly drawn)", "composite z-score": 1.54}, {"molecule": "CCC[C@@H]1C[C@@]1(CCC)[C@@H](NC(=O)OCc1ccccc1)c1ccc(-c2ccccc2)cc1", "composite z-score": -0.76}, {"molecule": "CC(C)(C)OC(=O)CC[C@@]1(C(=O)NCc2ccccc2)N=C(c2ccc(OCCCO)cc2)O[C@@H]1c1ccccc1N=[N+]=[N-]", "composite z-score": 0.968}, {"molecule": "COCCCNC(=O)[C@]1(CCS(=O)(=O)c2ccccc2)N=C(c2ccc(OCCCO)cc2)O[C@@H]1c1ccccc1CN=[N+]=[N-]", "composite z-score": 1.14}, {"molecule": "C=C(COC)/C(=C/C[C@H](OC(=O)c1ccncc1)c1ccccc1OCCO)c1cnc2ccccc2c1", "composite z-score": 1.24}, {"molecule": "O=C(NCC(F)(F)F)[C@@H]1c2ccccc2C(=O)N(Cc2cc(F)cc(C(F)(F)F)c2)[C@H]1c1ccc(CO)cc1", "composite z-score": 1.06}, {"molecule": "Cc1ccccc1C(O)C1C=CC2C(=O)N(C)C(=O)C2N1N(c1ccccc1)c1ccccc1", "note": "(stereo not drawn)", "composite z-score": -0.878}, {"molecule": "COCCOC(=O)N1C(=O)[C@@]2(c3cc(C#CC4=CCCCC4)ccc31)[C@H](C(N)=O)[C@H]1C(=O)O[C@H](c3ccccc3)[C@H](c3ccccc3)N1[C@@H]2c1ccccc1OCCO", "composite z-score": 1.34}, {"molecule": "C[N+](C)(C)CCCCCCNC(=O)[C@H]1C[C@H]2C(=O)NCC(=O)N2[C@H]1c1ccc(O)cc1", "composite z-score": 1.17}]}]}
